Results from the supplement of paper PMC3334620.
Whole data set: some 33,000 sequences, median “E-score (-0.5 to 0.5)” near -0.011, cut for the highest 2% near 0.28. The sample as a whole holds a higher share of the highest values than the screen did.

The sequences below were run against T1, Gcr1 (UniProt P07261) (assay: PBM E-score (8-mer binding enrichment) (E-score (-0.5 to 0.5)); higher = stronger / more preferred TF binding). Conditions: protein concentration: 100 nM; construct: GST-full length.
T1 sequence: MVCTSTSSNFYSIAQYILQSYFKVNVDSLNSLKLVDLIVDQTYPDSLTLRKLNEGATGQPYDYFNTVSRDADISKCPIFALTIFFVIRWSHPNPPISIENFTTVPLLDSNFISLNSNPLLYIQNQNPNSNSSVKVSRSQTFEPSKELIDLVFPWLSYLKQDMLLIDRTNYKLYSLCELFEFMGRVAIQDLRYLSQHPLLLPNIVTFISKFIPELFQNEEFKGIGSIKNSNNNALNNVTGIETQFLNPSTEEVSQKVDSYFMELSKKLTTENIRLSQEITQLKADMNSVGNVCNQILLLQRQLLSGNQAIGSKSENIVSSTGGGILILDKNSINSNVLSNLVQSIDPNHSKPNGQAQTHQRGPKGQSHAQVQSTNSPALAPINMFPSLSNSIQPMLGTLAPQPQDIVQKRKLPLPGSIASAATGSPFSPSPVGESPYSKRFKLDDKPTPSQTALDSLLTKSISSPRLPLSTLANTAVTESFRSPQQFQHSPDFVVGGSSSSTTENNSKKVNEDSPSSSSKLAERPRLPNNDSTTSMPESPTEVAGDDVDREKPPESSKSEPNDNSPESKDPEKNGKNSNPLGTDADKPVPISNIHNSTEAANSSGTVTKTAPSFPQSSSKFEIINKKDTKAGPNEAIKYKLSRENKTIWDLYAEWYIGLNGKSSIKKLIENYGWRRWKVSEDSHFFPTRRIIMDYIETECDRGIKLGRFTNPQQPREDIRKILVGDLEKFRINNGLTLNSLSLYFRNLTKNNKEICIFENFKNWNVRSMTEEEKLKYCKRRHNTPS
Protocol: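 Universal 'all 10-mer' protein binding microarrays (Agilent AMADID 015681) probed with GST-tagged S. cerevisiae TFs (full-length or DBD) made by in vitro transcription/translation (PURExpress), about 100-200 nM. Bound TF was detected with fluorescent anti-GST. Each ungapped 8-mer (which stands for itself and its reverse complement) is scored by the PBM enrichment score (E-score), a modified Wilcoxon-Mann-Whitney statistic from -0.5 to +0.5, computed with the Universal PBM Analysis Suite. Scale: above 0.35 generally sequence-specific binding.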

Sequence | PBM E-score
CGCGCCTA | 0.258
GAGGCGCC | 0.302
CCGCCCAC | 0.0451
GATTCCCC | 0.289
GTCGGTTA | -0.058
CCAGGAAG | 0.166
GATACGCA | 0.247
GTAGTGTA | -0.0351
CTAGGAAC | 0.149
CATCCAAG | -0.0862
ACTGGAGG | 0.206
ATTCGAAT | 0.0645
AATACAGA | -0.0124
CAGATAGG | 0.0828
CGGCGCTA | -0.00295
AAGGAATA | -0.159
AAGCAGGT | 0.161
TGGATCCA | 0.317
ACTGCCAA | 0.0668
ATTCCGGA | 0.197
CGGTCCAC | -0.225
CAGATGCC | 0.217
CGTGAGGC | -0.0867
AATGGGAA | 0.132
AGTCTATG | -0.147

Sequence | PBM E-score
GTACCTAC | -0.0043
GGTAAAAC | -0.056
GAAGTAAA | -0.0223
CAGATTCC | 0.388
CAGCATCG | 0.0157
GAGCGACA | -0.0391
AGATCCCC | 0.156
ACAGCGGT | -0.219
ATTGCTAC | 0.11
GCGGCGCC | 0.324
CATAGGAA | 0.134
AGCCCAGA | 0.0713
ACGCAGCT | 0.308
AACTGCCT | -0.0496
AGCGTCCG | 0.165
CTGGTTGC | 0.288
CCTTCCCC | -0.122
ACGAAGCA | -0.12
ACAGCCGC | -0.0946
CATTTGGA | 0.172
TATTAAAA | 0.243
CACGCACC | 0.0442
CCATGCCG | -0.2
AGATAACA | -0.0519
AGAGGTAT | 0.196

Sequence | PBM E-score
AGGGACCC | -0.0366
ACATCCTA | 0.166
CGGGAGCC | 0.337
AATAAGAT | 0.0233
AATTAGGA | 0.315
ATAGAAGG | 0.0701
ACCTGTAC | 0.0266
CTCTAAAC | 0.0413
AAGGAAGG | -0.0778
GGAAGCTA | 0.457
CTTCAGGA | 0.268
CAGCTTGC | -0.267
CAGCCCTC | -0.0883
CCATTTAC | 0.0873
ATTGGAAA | 0.0513
CCTGTATC | 0.324
AGCTTCGA | 0.0125
AATGTGAT | -0.0732
CCGGCAGA | 0.0729
CCCGAAAG | 0.224
GATGCTAC | 0.338
CAACATTG | -0.0426
ACACTCGT | -0.152
CGATCAAG | -0.0812
CACACAAG | 0.128

Sequence | PBM E-score
GTTTTGGA | 0.122
ACGACGGG | 0.00739
TCGGGGCA | 0.161
ACTTCCTC | 0.243
CTCGGGCC | -0.107
ACGCAGCG | 0.244
GATGGATA | 0.0193
CCGCACAC | -0.0537
CGGCGCCA | 0.308
AGGGTCGG | -0.133
AGAATCCC | 0.321
AGCACGCT | -0.123
AGGCTACC | 0.0739
CACCGGAA | 0.266
CGCTAGGC | -0.216
TGCATCCA | 0.182
AGCTGCCG | 0.289
AAGATTCC | 0.271
AGGATTCG | 0.126
AAATTTTA | 0.126
GCGGCACC | 0.324
GGACGCTA | 0.363
ACCTCCAT | -0.24
GCTCGAGC | 0.321
ACGTTGCA | -0.015

Sequence | PBM E-score
CGTGCATC | 0.00547
GCGCTAAA | 0.232
AGCGCCCC | 0.153
ATGATACG | 0.107
CGACGCTA | 0.0406
GGCTTCCC | 0.433
CACGTGCC | -0.121
CCGGATGC | 0.4
CACGCAGA | -0.137
ATGTTCCA | 0.15
AGTGGTAG | 0.318
CATACCGA | 0.0765
CCGCTTCA | -0.0817
ACCAGATA | 0.0838
CCCATCAC | -0.136
GGTTCCCA | 0.327
GAAAACGC | -0.167
AGATCCAC | 0.183
AAAAGGAA | 0.361
GCTAGCAC | -0.0767
CTGGCTGC | 0.35
CAAAACGC | 0.025
CCAGCTGG | 0.157
AGCTGCCA | 0.385
CGGAATCA | 0.0684

Sequence | PBM E-score
AGCCCGTG | -0.0206
CGGGAGCA | -0.109
GGGTGATA | 0.0068
ATAGTGAA | -0.116
GAGTTGCA | -0.0956
CAGCACCA | 0.277
ATTTAGGG | 0.196
AGAATCTA | 0.219
CGGCTACC | 0.0369
GAGTCCTA | 0.0444
GCATCTCA | 0.139
AACCCAGG | 0.056
CAGAACCC | 0.208
CAAGAATA | 0.19
AGCCTCTA | 0.0722
AACTAAAT | 0.123
ACACGTGG | 0.0635
CAGGATCA | -0.179
AATTTACG | 0.0625
CAGCAACC | 0.287
CCCGAGAC | 0.0132
AACACCTT | -0.0171
CTGGCGGC | 0.265
CAGGCAGG | -0.143
GCTGCGTA | 0.286

Sequence | PBM E-score
TGGACAAA | 0.0886
ACCTGCCT | -0.218
GCTTCCCC | 0.341
AGGTTTTC | 0.0618
ATACCGGG | 0.208
ACAGGGAC | 0.107
CGCCCTAG | 0.143
CAGGCCGA | -0.0271
GGGCTCCA | 0.318
AGCTGCCC | 0.217
AATTAGGC | 0.327
ATTACTGA | -0.0681
CAGGCAGA | -0.0141
AACTTCCA | 0.349
GAATGGCA | -0.0438
AAACAGGA | 0.363
TATTTAAA | 0.243
AATCTGGA | 0.257
TGAGTCCA | 0.146
GAGCAATA | 0.0781
TGCAGCCA | 0.00515
TAATAGGA | 0.278
GAACAACC | -0.0951
AGAAGCCG | 0.399
GCGGGAGA | -0.277
